The results in this text go back to PubChem BioAssay (NCATS).

Records with an inconclusive call do not appear. Values without a mark were called inactive. Calls of active or inactive are those of the source. Calls come from the whole dose curve; as a rule, active = well fitted curve in the direction sought with a large enough effect; inconclusive = small, poorly fitted or top-dose-only effect, or another doubt; inactive = no such curve, though single readings can be large; an effect the other way counts as inactive or inconclusive.

The test system of one assay is TAB165. The assay is described as follows: qHTS profiling for inhibitors of Plasmodium falciparum proliferation (AID 504749). Note: nearly all actives have a fitted effect of over 60% in size. Note: potency is the fitted concentration of half-maximal effect. The conditions noted are these: P. falciparum in erythrocytes, SYBR Green DNA, 72 h; series mostly up to 28.7 µM. A digest of the protocol:
(§1)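 Three-day growth assay of blood-stage parasites in erythrocytes (0.3% parasitemia, 2.5% hematocrit) at 37 C, 5% CO2, quantified by SYBR Green DNA staining after overnight detergent lysis.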
On the technique in general: In qHTS, concentration-response curves come from the screen itself.

The subject of the next assay is W2. Described as above. The conditions noted are these: P. falciparum in erythrocytes, SYBR Green DNA, 72 h; series mostly up to 28.7 µM. Put shortly: as §1
The subject of another assay is C33A. In words: Primary qHTS to identify gynecologic anti-cancer compounds using libraries of approved drugs and bioactive compounds (AID 1345084). Note: % is set by controls: 0 for no effect and ±100 for the full control effect; nearly all actives have a fitted effect of over 55% in size. The conditions noted are these: Gynecologic cancer cell panel viability, ATPlite luminescence, 48 h; series mostly up to 57.5 µM. A digest of the protocol:
(§2)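 Luminescence from the ATPlite ATP-monitoring reagent indicates viable cell number; lower signal means cytotoxicity. Cells received compound 16 h after seeding and were exposed for 48 h across five concentrations.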

For a further assay, the system named is CAOV3. The assay is described as above. The conditions noted are these: Gynecologic cancer cell panel viability, ATPlite luminescence, 48 h; series mostly up to 57.5 µM. Put shortly:
as §2
(In general: Cellular ATP, detected with luciferase, serves as a proxy for viable cell number.)

For a further assay, the system named is Es-2. The description is as above. The conditions noted are these: Gynecologic cancer cell panel viability, ATPlite luminescence, 48 h; series mostly up to 57.5 µM. Put shortly:
as §2

Another assay relates to CASKI. The description is as above. The conditions noted are these: Gynecologic cancer cell panel viability, ATPlite luminescence, 48 h; series mostly up to 57.5 µM. A digest of the protocol: as §2
The next assay deals with MCC-13. The assay is described as follows: qHTS assay to identify novel small-molecules to repurpose for Merkel cell carcinoma treatment (AID 1296009). Note: % is set by controls: 0 for no effect and ±100 for the full control effect; nearly all actives have a fitted effect of over 60% in size. The conditions noted are these: MCC and control cell lines, CellTiter-Glo viability, 72 h; series mostly up to 46 µM. A digest of the protocol:
(§3)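 After compound transfer in DMSO, plates were kept 72 hr at 37 degree celsius. Luminescent ATP signal from CellTiter-Glo served as viability measure, normalized against DMSO and no-cell controls.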

A further assay has as its system MCC-26. Described as above. The conditions noted are these: MCC and control cell lines, CellTiter-Glo viability, 72 h; series mostly up to 46 µM. A digest of the protocol: as §3
The subject of another assay is MKL-1. The description is as above. The conditions noted are these: MCC and control cell lines, CellTiter-Glo viability, 72 h; series mostly up to 46 µM. Put shortly: as §3
A further assay deals with MKL-2. Described as above. The conditions noted are these: MCC and control cell lines, CellTiter-Glo viability, 72 h; series mostly up to 46 µM. Put shortly:
as §3

The test system of the next assay is UISO. Described as above. The conditions noted are these: MCC and control cell lines, CellTiter-Glo viability, 72 h; series mostly up to 46 µM. A digest of the protocol: as §3
The next assay concerns WaGa. The description is as above. The conditions noted are these: MCC and control cell lines, CellTiter-Glo viability, 72 h; series mostly up to 46 µM. A digest of the protocol: as §3

`CC(C)NC[C@@H](O)COc1cccc2ccccc12`: the Potency in the assay with TAB165 was 7.94 µM (active); in the assay with W2 it was 1.69 µM (active). The Potency result in the assay with C33A, with CAOV3 and in the assay with Es-2 was “inactive” throughout.
Regarding `Cc1c(C(N)=O)cc([N+](=O)[O-])cc1[N+](=O)[O-]`, the Potency entry with TAB165, in the assay on C33A, in the assay with CASKI and in the assay with Es-2 was “inactive” throughout.
For the molecule `CNCCC(Oc1ccccc1C)c1ccccc1` (configuration not stated), the Potency in the assay on W2 was 3.79 µM (active).
As for `Nc1ccc(/C=C/c2ccc(N)cc2S(=O)(=O)O)c(S(=O)(=O)O)c1`, the Potency entry with TAB165 and in the assay on W2 was “inactive” each time. Moreover, the activity change, negative = cytotoxicity in the assay with C33A was -2.85% [at 0.462 µM]; with CAOV3 it was -5.63% [at 0.462 µM]; with CASKI, -23.3% [at 0.462 µM]; with Es-2, 1.34% [at 0.462 µM].
For the molecule `CCCCCCCCCCCCCCCCOP(=O)([O-])OCC[N+](C)(C)C`, the Potency entry in the assay on TAB165, in the assay on MCC-13, in the assay with MCC-26, in the assay on C33A, in the assay with CASKI and with Es-2 was “inactive” in each case.
For `COc1cccc(OC)c1C(=O)N[C@@H]1C(=O)N2[C@@H]1SC(C)(C)[C@@H]2C(=O)O`, the Potency entry in the assay on C33A, in the assay on CAOV3, in the assay with CASKI and with Es-2 was “inactive” throughout.
Consider `OC[C@@H](O)[C@@H](O[C@@H]1O[C@H](CO)[C@H](O)[C@H](O)[C@H]1O)[C@H](O)[C@@H](O)CO`, for which the Potency entry in the assay on MCC-13, in the assay on MCC-26, in the assay with MKL-1, in the assay on MKL-2, in the assay on UISO and in the assay on WaGa was “inactive” throughout. For the same molecule, the Potency entry in the assay on C33A, in the assay with CASKI and in the assay on Es-2 was “inactive” throughout.
Take `C[C@]12CC[C@@H]3c4ccc(O)cc4CC[C@H]3[C@@H]1CC[C@@H]2O`: the Potency entry with TAB165 and in the assay on W2 was “inactive” each time.
As to `C/C=C/c1ccc(OC)cc1`, the Potency result in the assay on C33A, in the assay with CAOV3, in the assay with CASKI and with Es-2 was “inactive” each time.
On to `COc1cc(NS(C)(=O)=O)ccc1Nc1c2ccccc2nc2ccccc12`, for which the Potency in the assay on TAB165 is 2.24 µM (active); with W2, 2.13 µM (active).
Regarding `COc1cc(C(=S)N2CCOCC2)cc(OC)c1OC`, the Potency entry in the assay on W2, in the assay on C33A, in the assay with CASKI and with Es-2 was “inactive” each time.
As to `CCN1CCN(c2cc3c(cc2F)c(=O)c(C(=O)O)cn3C2CC2)CC1`, the Potency entry in the assay with TAB165, with C33A, with CAOV3, with CASKI and in the assay on Es-2 was “inactive” each time.
Take `CC(O)C(=O)O` (configuration not stated): the Potency result in the assay with TAB165, in the assay with W2, in the assay on C33A, with CAOV3, in the assay with CASKI and with Es-2 was “inactive” in each case.
Regarding `C[C@]12CC[C@@H]3c4ccc(O)cc4CC[C@H]3[C@@H]1C[C@@H](O)[C@@H]2O`, the Potency result in the assay on C33A, in the assay with CAOV3, in the assay on CASKI and with Es-2 was “inactive” each time.
For the molecule `CCN1CCCC1=O`, the Potency result in the assay on TAB165, with W2, with C33A, in the assay on CAOV3, in the assay with CASKI and in the assay with Es-2 was “inactive” each time.
As for `CN1C(CCl)Nc2cc(Cl)c(S(N)(=O)=O)cc2S1(=O)=O` (configuration not stated), the Potency entry with TAB165, in the assay on W2, with C33A, in the assay on CAOV3, in the assay on CASKI and in the assay with Es-2 was “inactive” throughout.
Regarding `CCCn1c(=O)[nH]c(=O)c2[nH]cnc21`, the Potency entry in the assay with TAB165 and with W2 was “inactive” each time.
As for `CC(=O)OCC(=O)[C@@]12OC(C)(C)O[C@@H]1C[C@H]1[C@@H]3C[C@H](F)C4=CC(=O)C=C[C@]4(C)[C@@]3(F)[C@@H](O)C[C@@]12C`, the Potency entry in the assay on C33A, with CASKI and with Es-2 was “inactive” throughout.
In the case of `CC(C)(Oc1ccc(Cl)cc1)C(=O)O`, the Potency result with TAB165, in the assay with W2, with MCC-13, with MCC-26, in the assay on MKL-1 and with MKL-2 was “inactive” in each case. Moreover, the Potency entry in the assay on UISO, with WaGa, with C33A, in the assay on CAOV3, in the assay with CASKI and in the assay with Es-2 was “inactive” throughout.
On to `C[C@H]1[C@H](NC(=O)/C(=N/OC(C)(C)C(=O)O)c2csc(N)n2)C(=O)N1S(=O)(=O)O` (stereo in doubt), for which the Potency entry in the assay with TAB165, with W2, with MCC-13, in the assay with MCC-26, with MKL-1 and in the assay with MKL-2 was “inactive” throughout. The Potency result with UISO, with WaGa, in the assay with C33A, in the assay on CASKI and in the assay on Es-2 was “inactive” throughout.
Take `C#C[C@]1(O)CC[C@H]2[C@@H]3CCC4=CC(=O)CC[C@@H]4[C@H]3CC[C@@]21C`: the Potency result with MCC-13, in the assay on MCC-26, in the assay on MKL-1, with MKL-2, in the assay on UISO and in the assay on WaGa was “inactive” each time. Also, the Potency result with C33A, in the assay with CAOV3, with CASKI and in the assay on Es-2 was “inactive” in each case.
